Results on 14 compounds are retold here after paper PMC5540273 (PLoS ONE, 2017).

One assay relates to WNK1. The conditions noted are these: concentration: 1 μM,replicates: in singlicate; n = 1.
The next assay deals with WNK2. As to conditions: concentration: 1 μM,replicates: in singlicate; n = 1.
In a further assay the test system is WNK3. As to conditions: concentration: 1 μM,replicates: in singlicate; n = 1.
A further assay concerns WNK4. The conditions noted are these: concentration: 1 μM,replicates: in singlicate; n = 1.
The next assay concerns T1, YANK1.
T1 construct: gene STK32A
As to conditions: concentration: 1 μM,replicates: in singlicate; n = 1.

The subject of another assay is T2, YANK2.
T2 construct: gene STK32B
The conditions noted are these: concentration: 1 μM,replicates: in singlicate; n = 1.

In another assay the test system is T3, YANK3.
T3 construct: gene STK32C
The conditions noted are these: concentration: 1 μM,replicates: in singlicate; n = 1.

The next assay has as its system T4, YES.
T4 construct: gene YES1
As to conditions: concentration: 1 μM,replicates: in singlicate; n = 1.

For the next assay, the system named is T5, YSK1.
T5 construct: gene STK25
As to conditions: concentration: 1 μM,replicates: in singlicate; n = 1.

A further assay deals with T6, YSK4.
T6 construct: gene MAP3K19
As to conditions: concentration: 1 μM,replicates: in singlicate; n = 1.

Another assay deals with ZAK. As to conditions: concentration: 1 μM,replicates: in singlicate; n = 1.
The test system of a further assay is ZAP70. As to conditions: concentration: 1 μM,replicates: in singlicate; n = 1.
For the next assay, the system named is T7, p38-alpha.
T7 construct: gene MAPK14
As to conditions: n = 1.

In another assay the test system is T8, p38-beta.
T8 construct: gene MAPK11
The conditions noted are these: concentration: 1 μM,replicates: in singlicate; n = 1.

Another assay has as its system p38-delta. As to conditions: concentration: 1 μM,replicates: in singlicate; n = 1.
The next assay deals with T9, p38-gamma.
T9 construct: gene MAPK12
As to conditions: concentration: 1 μM,replicates: in singlicate; n = 1.

[1] abbreviates: concentration: 1 μM,replicates: in singlicate.

Like-named read-outs stand apart in the source and are kept apart here.
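Also: KINOMEscan kinase panel screen.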

As to `CNC(=O)c1ccccc1Sc1ccc2c(/C=C/c3ccccn3)n[nH]c2c1`, the “%Inh” value with WNK1 is given as 0%; in the assay on WNK2, 11%; with WNK3, 0%; in the assay with WNK4 it was 0%; in the assay on YANK1, 19%; with YANK2, 0%. The “%Inh” value amounted to 0% in the assay on YANK3; 0% in the assay on YES; 0% in the assay with YSK1; 78% in the assay with YSK4; 53% in the assay with ZAK; 0% in the assay on ZAP70. The “%Inh” value with p38-alpha (setting [1]) stood at 5%; in the assay on p38-beta, 15%; in the assay with p38-delta, 10%; in the assay on p38-gamma, 25%.
`C[C@H]1Oc2cc(cnc2N)-c2c(nn(C)c2C#N)CN(C)C(=O)c2ccc(F)cc21`: the “%Inh” value is 0% in the assay with WNK1; 2% in the assay with WNK2; 0% in the assay with WNK3; 0% in the assay with WNK4; 0% in the assay on YANK1; 12% with YANK2. In addition, the “%Inh” value in the assay on YANK3 is given as 3%; in the assay with YES, 2%; with YSK1, 0%; in the assay on YSK4 it was 0%; in the assay with ZAK, 0%; with ZAP70, 0%. Moreover, the “%Inh” value is given as 9% in the assay with p38-alpha (setting [1]), 18% in the assay with p38-beta, 0% in the assay with p38-delta and 5% with p38-gamma.
In the case of `Cl.Oc1cc(-c2nc(-c3ccccc3)[nH]c2-c2ccncc2)ccc1Cl` [SB-386023], the “%Inh” value with WNK1 amounted to 0%; with WNK2, 0%; in the assay on WNK3, 0%; in the assay with WNK4 it was 38%; in the assay with YANK1, 0%; in the assay with YANK2 it was 26%. Besides, the “%Inh” value in the assay with YANK3 is reported as 0%; in the assay on YES, 31%; in the assay with YSK1 it was 0%; in the assay with YSK4 it was 0%; in the assay with ZAK, 25%; with ZAP70, 15%. Also, the “%Inh” value is 85% in the assay with p38-alpha (1 µM), 26% in the assay on p38-beta, 0% in the assay with p38-delta and 36% with p38-gamma.
As to `C=CC(=O)Nc1cc2c(Nc3ccc(F)c(Cl)c3)ncnc2cc1OCCCN1CCOCC1` [GW781483], the “%Inh” value in the assay with WNK1 was found to be 16%; with WNK2 it was 0%; with WNK3, 20%; in the assay with WNK4 it was 0%; with YANK1 it was 17%; with YANK2 it was 0%. The “%Inh” value amounted to 0% with YANK3; 15% in the assay with YES; 0% in the assay with YSK1; 49% in the assay on YSK4; 0% with ZAK; 31% with ZAP70. Moreover, the “%Inh” value in the assay with p38-alpha (setting [1]) amounted to 19%; with p38-beta, 0%; with p38-delta it was 20%; in the assay with p38-gamma it was 0%.
Turning to `Nc1nc(Nc2ccccc2)cc(-c2ccc3c(N)n[nH]c3c2)n1` [GSK2225749], the “%Inh” value was 5% in the assay with WNK1; 0% in the assay on WNK2; 7% in the assay with WNK3; 0% in the assay with WNK4; 15% in the assay on YANK1; 0% with YANK2. Also, the “%Inh” value with YANK3 is 6%; with YES it was 0%; in the assay on YSK1, 0%; in the assay with YSK4 it was 46%; in the assay on ZAK, 3%; in the assay with ZAP70 it was 0%. For the same compound, the “%Inh” value in the assay on p38-alpha (setting [1]), with p38-beta, with p38-delta and in the assay on p38-gamma was 0% each time.
As to `CC(C)N1C(=O)Cc2cc(Nc3ncc(C(F)(F)F)c(NCc4cccc(S(C)(=O)=O)c4)n3)ccc21`, the “%Inh” value with WNK1 is on record as 0%; in the assay on WNK2, 1%; with WNK3, 0%; in the assay on WNK4, 23%; with YANK1, 6%; in the assay on YANK2, 0%. Besides, the “%Inh” value in the assay on YANK3 is recorded as 0%; in the assay on YES, 9%; in the assay on YSK1, 0%; in the assay on YSK4 it was 99.8%; in the assay on ZAK, 0%; in the assay on ZAP70, 62%. The “%Inh” value in the assay on p38-alpha (setting [1]) is recorded as 96.4%; with p38-beta, 2%; with p38-delta, 0%; in the assay on p38-gamma it was 0%.
Take `Cl.Cl.NC[C@H](CC1CCCCC1)NC(=O)c1cc(Br)c(-c2ccnc3[nH]ccc23)s1` [GSK1581427]: the “%Inh” value in the assay on WNK1 stood at 0%; in the assay on WNK2, 3%; with WNK3, 5%; with WNK4, 0%; with YANK1 it was 42%; in the assay on YANK2, 0%. The “%Inh” value is 18% with YANK3; 1% in the assay on YES; 0% in the assay with YSK1; 99.6% with YSK4; 0% in the assay on ZAK; 0% in the assay with ZAP70. The “%Inh” value in the assay with p38-alpha (setting [1]) worked out at 0%; with p38-beta, 0%; with p38-delta, 4%; in the assay with p38-gamma, 0%.
As for `C[C@@H](Oc1cc(-c2cnn(C3CCNCC3)c2)cnc1N)c1c(Cl)ccc(F)c1Cl`, the “%Inh” value in the assay on WNK1 was 11%; with WNK2, 46%; with WNK3, 0%; in the assay with WNK4 it was 8%; in the assay on YANK1, 6%; with YANK2 it was 0%. Also, the “%Inh” value was determined as 0% in the assay with YANK3; 17% in the assay with YES; 0% with YSK1; 72% in the assay with YSK4; 4% in the assay with ZAK; 10% in the assay with ZAP70. Moreover, the entries for the “%Inh” value in the assay on p38-alpha (setting [1]), in the assay with p38-beta and in the assay on p38-delta were 2%, 25% and 30%, respectively.
For `CCN(CC)CCOc1ccc(Nc2ncc3cc(-c4c(Cl)cccc4Cl)c(=O)n(C)c3n2)cc1` [SB-601273], the “%Inh” value in the assay with WNK1 was 26%; in the assay with WNK2, 86%; in the assay on WNK3 it was 66%; with WNK4 it was 42%; in the assay on YANK1 it was 95.1%; in the assay with YANK3, 27%. Further, the “%Inh” value with YES came out at 100%; with YSK1 it was 37%; in the assay with YSK4, 99.2%; in the assay on ZAK it was 94.2%; in the assay on ZAP70 it was 63%; with p38-alpha (setting [1]) it was 100%. For the same compound, the “%Inh” value in the assay on p38-beta turned out to be 98.1%; in the assay on p38-delta, 16%; in the assay on p38-gamma it was 18%.
Take `O=C(NCCNc1ccnc(NCc2ccc(F)cc2)n1)c1cc2ccccc2s1` [GSK1379944]: the “%Inh” value in the assay with WNK1 is on record as 10%; in the assay with WNK2, 1%; in the assay with WNK3, 4%; in the assay with WNK4, 3%; with YANK1, 19%; with YANK2, 0%. Also, the “%Inh” value with YANK3 stood at 7%; with YES, 11%; in the assay on YSK1 it was 0%; in the assay on YSK4 it was 27%; with ZAK, 14%; in the assay on ZAP70 it was 0%. Moreover, the “%Inh” value in the assay on p38-alpha (setting [1]) amounted to 77%; in the assay with p38-beta, 0%; in the assay on p38-delta, 40%; in the assay on p38-gamma, 0%.
Regarding `C[C@@H]1CCN(C(=O)CC#N)C[C@@H]1N(C)c1ncnc2[nH]ccc12`, the “%Inh” value with WNK1, with WNK2, in the assay with WNK3, in the assay with WNK4, in the assay with YANK2 and in the assay with YANK3 was 0% in each case. Moreover, the “%Inh” value in the assay on YES is given as 0%; in the assay on YSK1 it was 0%; in the assay with YSK4 it was 8%; in the assay on ZAK, 0%; in the assay on ZAP70 it was 0%; in the assay on p38-alpha (setting [1]), 1%. The “%Inh” value in the assay with p38-beta was determined as 13%.
`Cc1cc2cn[nH]c2cc1-c1cccc2c(N)c(C(N)=O)nnc12`: the “%Inh” value amounted to 21% in the assay on WNK1; 3% in the assay on WNK2; 23% in the assay with WNK3; 11% with WNK4; 26% with YANK1; 0% with YANK2. The “%Inh” value stood at 0% in the assay on YANK3; 0% in the assay with YES; 0% in the assay with YSK1; 71% in the assay with YSK4; 21% in the assay with ZAK; 32% with ZAP70. In addition, the “%Inh” value in the assay with p38-alpha (setting [1]) is recorded as 0%; with p38-beta, 2%; with p38-delta, 0%; in the assay on p38-gamma, 52%.
On to `Cc1occc1-c1nc(N)c(OC[C@@H](N)Cc2c[nH]c3ccccc23)cc1-c1cc2c(C)n[nH]c2cn1` [GSK1660450], for which the “%Inh” value in the assay on WNK1 is recorded as 0%; in the assay with WNK2, 5%; in the assay with WNK3 it was 0%; with WNK4, 0%; with YANK1, 96.6%; in the assay on YANK2 it was 95.2%. The “%Inh” value in the assay with YANK3 amounted to 93.1%; in the assay on YES, 40%; in the assay with YSK1 it was 57%; in the assay on YSK4, 99.7%; in the assay on ZAK it was 31%; in the assay on ZAP70 it was 0%. Besides, the figures for the “%Inh” value in the assay on p38-beta, with p38-delta and in the assay with p38-gamma were 0%, 22% and 24%, respectively.
On to `COc1ccc(C[C@@H](CN)NC(=O)c2cc(Br)c(-c3ccnc4[nH]ccc34)s2)cc1.Cl.Cl` [GSK1389063], for which the “%Inh” value is 11% in the assay on WNK1; 32% with WNK2; 5% with WNK3; 0% in the assay on WNK4; 71% in the assay on YANK1; 46% with YANK2. Also, the “%Inh” value with YANK3 was determined as 50%; with YES, 22%; in the assay with YSK1, 100%; in the assay with YSK4, 99.6%; with ZAK, 0%; in the assay with ZAP70 it was 0%. Moreover, the “%Inh” value with p38-alpha (setting [1]) stood at 0%; with p38-beta, 0%; in the assay with p38-delta, 46%; in the assay with p38-gamma, 0%.
